Experimental data from PubChem BioAssay.
Values without a mark were called inactive.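 The calls were made as follows: active = RAM network inhibition above 8.4% in each of two replicates, 3 SD over the compound average; inconclusive = above 8.4% inhibition in only one replicate; inactive = 8.4% inhibition or less in each replicate.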

experiment: RAM signaling pathway blockade in yeast – S. cerevisiae, Pdr1DBD-CYC8 efflux-inhibited sensitized strain, primary screen (AID 1298);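 also: 0% = DMSO untreated cells without growth and 100% = 10 µM 1-NA-PP1 full growth; higher means more yeast growth rescued from 5-FOA killing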; conditions: S. cerevisiae cbk1-as DSE1-URA3 strain, 5-FOA growth OD615, 2 d; at 50 µM; stronger effect = higher value

Compound | RAM network inhibition
Cc1cc(C(=O)NCc2ccc3c(c2)OCO3)n(-c2ccccc2)n1 | 4.44%
Cc1oc(-c2cccs2)nc1CS(=O)CC(=O)NCCc1ccccc1 (stereo not given) | 7.8%
CCOc1ccc(C(=O)Nn2cnnc2)cc1 | 1.85%
COc1ccc(C(=O)Nc2c(N)nc(SCC(=O)N3CCCCCC3)[nH]c2=O)cc1OC | 5.94%
Cc1nnc(NC(=O)CSc2nnc(Cc3cccn3C)n2C)s1 | 1.93%
O=C(c1ccccn1)N(CC1CCCO1)C1(C(=O)NC2CCCCC2)CCCCC1 (stereo not given) | -0.32%
O=C(Cc1n[nH]c(=O)c2ccccc12)NCc1ccccn1 | 2.08%
Cn1c(C(=O)N2CCCCCC2)cc2c(=O)n(C)c3ccccc3c21 | 4.52%
COC(=O)c1ccccc1NC(=O)CSc1nc(N)cc(N)n1 | -0.05%
COc1ccc(C2(CNC(C)=O)CCOCC2)cc1OC | -0.32%
CCc1ccc(-c2nc(C(N)=O)c3[nH]c(=O)n(-c4ccccc4OC)c3n2)cc1 | 10.7%
Cc1ccccc1-c1nc(CN2CCC(C(=O)O)CC2)c(C)o1 | 0.11%
Cc1ccc(C)c(NC(=O)CS(=O)(=O)c2c[nH]c3ccccc23)c1 | -0.27%
COc1ccc(N2CSC3=C(C#N)C(c4ccc(OC)c(OC)c4)CC(=O)N3C2)c(OC)c1 (stereo not given) | 0.93%
O=C1CCc2cc(S(=O)(=O)NC(Cc3ccccc3)C(=O)NCC3CCCO3)ccc2N1 (stereo not given) | 1.49%
COC(=O)c1c(C)nc(C)c2c(=O)oc3ccccc3c12 | 1.99%
CSc1nnc2c(n1)OC(c1ccc(C(=O)O)cc1)N(C(C)=O)c1ccccc1-2 (stereo not given) | 3.34%
CC(C)CNC1=CC(=O)CC(c2ccco2)C1 (stereo not given) | -0.73%
CCOC(=O)c1ccc2nc(NC(=O)C(C)C)sc2c1 | 0.06%
CCCOC(=O)C1=C(C)NC2=C(C(=O)CC(C)(C)C2)C1c1ccc(N(C)C)cc1 (stereo not given) | 6.21%

Compound | RAM network inhibition
CCOC(=O)N1CCN(C(=O)Cn2ncc3ccccc32)CC1 | 2.51%
O=C(NC(Nc1ncccn1)C(=O)c1ccccc1)c1ccccc1 (stereo not given) | 2.01%
CCCCn1c(CCNC(=O)CC)nc2ccccc21 | 5.26%
CCOC(=O)N1CCN(C(=O)CCSc2ccccc2)CC1 | 0.95%
O=C(Nc1nc2c(Cl)ccc(Cl)c2s1)c1ccco1 | 2.84%
O=C(CSCC(=O)N1CCOCC1)Nc1ccccc1 | 2.75%
CCOC(=O)CSc1nnc(Cn2c(=O)sc3ccccc32)n1-c1ccccc1C | 2.24%
CC1(C)CC(=O)c2sc(NC(=O)CN3C(=O)CCC3=O)nc2C1 | 2.38%
Cc1cc(NC(=O)NC2(C(F)(F)F)Oc3ccc(Cl)cc3O2)no1 (stereo not given) | 7.87%
CN1CCN(CCCNC(=O)c2ccc3c(c2)N(Cc2ccccc2)CCS3)CC1 | 4.28%
O=C(NC(O)C(=O)c1ccccc1)c1cccs1 (stereo not given) | 2.71%
Cc1ccc(-c2nc(CS(=O)(=O)CC(=O)N3CCc4ccccc4C3)c(C)o2)cc1 | 7.91%
COc1ccccc1N1CSC2=C(C#N)C(c3ccc(SC)cc3)CC(=O)N2C1 (stereo not given) | 3.52%
COc1ccc(Cl)cc1C(=O)N(Cc1nc(-c2cccc(C)c2)no1)C(C)C | 8.49%
CCOc1cccc(C(=O)Nc2cccc(-c3nnc(-c4ccccc4)o3)c2)c1 | 2.46%
CC1C(c2ccccc2)=[N+]([O-])C2(CCCC2)N1O (stereo not given) | 1.41%
CC(=O)c1cccc(NC(=O)C2CCCC2)c1 | -2.18%
O=C(NCCN1CCCCC1)c1ccc2c(c1)OCCO2 | 2.64%
O=C(NCc1ccco1)C1CCN(S(=O)(=O)c2cccc3cccnc23)CC1 | 2.63%
CCSC1=C(C#N)C(c2ccccc2C)CC(=O)N1 (stereo not given) | 4.78%
